The source of these data is PubChem BioAssay.

Test [1] is described as follows: yeast TOR pathway RPL19A-GFP modulators, primary screen, cell-based, S. cerevisiae, multiplex flow cytometry (AID 1862; in the data active = percent of DMSO control GFP below about 86%;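 also: lower values mimic rapamycin by blocking the RPL19A rise seen in DMSO cells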). To be noted: S. cerevisiae RPL19A-GFP strain, flow cytometry fluorescence, 3 h; at 10 µM; stronger effect = lower value.
Test [2] is described as follows: modulators of MEP2-GFP levels in yeast, primary screen, S. cerevisiae, multiplex flow cytometry (AID 1867).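 Also: median GFP channel fluorescence of barcode-gated MEP2-GFP cells measured by flow cytometry.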 The following applies: S. cerevisiae MEP2-GFP strain, 3 h, at 10 µM, stronger effect = higher value, 100% means same as DMSO wells. (In general: A flow cytometer gives signals particle by particle.)
The nature of test [3]: modulators of CIT2-GFP expression in yeast, primary screen, S. cerevisiae, GFP fusion, multiplex flow cytometry (AID 1870;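 active = percent response above a set limit, the screen-wide mean plus 3 SD, cut at about 130% in these data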;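 also: barcoded CIT2-GFP strain pooled with four other GFP strains with rapamycin as positive control; median GFP fluorescence per well over plate mean of DMSO wells so 100% = DMSO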). To be noted: 3 h, at 10 µM, stronger effect = higher value.
The nature of test [4]: modulators of LAP4-GFP expression in yeast, primary screen, S. cerevisiae, multiplex flow cytometry (AID 1873;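 active = GFP signal, as percent of the solvent control, above the screen mean plus 3 SD, about 149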). The following applies: 3 h, at 10 µM, stronger effect = higher value.
Test [5] is described as follows: modulators of AGP1-GFP expression in yeast TOR pathway, primary screen, cell-based, multiplex flow cytometry, S. cerevisiae (AID 1887;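 active = GFP signal above the screen-wide mean plus 3 SD, that is over about 124.5% of the solvent control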;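 also: AGP1-GFP fusion strain of S. cerevisiae within a five-strain barcoded multiplex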). To be noted: 3 h, at 10 µM, stronger effect = higher value.
A short description of test [6]: inhibitors of CD8+ T cell-vesicle binding, pilot screen, LFA-1/ICAM-1 modulator project, MLPCN validation set, flow cytometry (AID 2523;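 active = response below a set limit, under 55% cells CD8-positive and vesicle-bound, and CD8 cells' 90th-percentile brightness under 279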;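 as to vesicle binding response: mean PE anti-B7-1 fluorescence of CD8+ cells relative to row control; 100% = QL9-loaded vesicles with DMSO vehicle in the same plate row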). To be noted: 2C mouse CD8+ T cells, at 7 µM, stronger effect = lower value; double positive events: measured here: CD8+/vesicle+ event percentage.
In test [7] the target is Integrin beta-1 (Homo sapiens) + Integrin alpha-4 (Homo sapiens) (UniProt P13612+P05556). The test is described as follows: inhibition of HUTS-21 binding to VLA-4, pilot screen, VLA-4 allosteric modulator project, U937 cells, HUTS-21 mAb, flow cytometry, validation set (AID 2674;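 active = inhibition above 50%, about 3 SD of the validation set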;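 also: antibody binding induced by the VLA-4 ligand LDV present at three times its Kd; 0% = LDV ligand with antibody and no compound and 100% = antibody without LDV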). The following applies: HUTS-21 LIBS mAb binding, at 6.7 µM, stronger effect = higher value, binding induced by LDV ligand.

The nature of test [8]: superoxide lowering in aged yeast cells, pilot screen, validation compound set (AID 2706;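 active = superoxide response below 65% of plate, a cut near 3 SD across the whole screen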;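 also: yeast exposed to compound for one week at 30 degrees C before staining; 100% = mean of all compound wells on the same plate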). The following applies: S. cerevisiae aging, superoxide DHE fluorescence; at 10 µM; stronger effect = lower value.
The target of test [9] is Beta-adrenergic receptor kinase 1 (Homo sapiens) (UniProt P25098). Briefly: GRK2 binders displacing RNA aptamer, biochemical, validation, human GRK2, bead flow cytometry (AID 488806;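 active = aptamer binding inhibition above 30%, about 3 SD of noise from non-fluorescent compounds; inactive = inhibition at or below 30%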). The following applies: bead-bound GRK2, FAM-aptamer displacement, at 10 µM, stronger effect = higher value.
For test [10], the target named is Beta-2 adrenergic receptor (Homo sapiens) (UniProt P07550). Briefly: beta2AR agonists driving receptor internalization, pilot screen, cell-based, FAP fluorogen, flow cytometry, validation set (AID 504459;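 active = percent response above 42, roughly 3 SD of non-fluorescent test compounds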;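 also: agonist-driven loss of surface beta2AR via internalization measured by FAP dye flow cytometry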). The following applies: Am2.2-beta2AR cells, FAP surface receptor flow cytometry; at 10 µM; stronger effect = higher value.
The target of test [11] is AP-2 complex subunit beta (Homo sapiens) (UniProt P63010). The test is described as follows: inhibitors of arrestin peptide binding to AP2, pilot screen, biochemical, validation set, GST-AP2 beads, flow cytometry (AID 504541;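 active = inhibition above 54%, about 3 SD of non-fluorescent compounds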;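 also: AP2 carries R879A mutation and is captured from E. coli lysate; bead-bound FITC arrestin peptide fluorescence measuring arrestin peptide binding to AP2; 0% = DMSO wells and 100% = excess unlabeled arrestin peptide control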). The following applies: FITC arrestin peptide, at 10 µM, stronger effect = higher value, AP2 beta2 appendage fragment, R879A mutant.
Test [12] in a line: yeast V-ATPase proton transport modulators, S. cerevisiae, pHLuorin, HTS validation (AID 504600; in the data active = response above about 15%;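 also: plate controls were DMSO for no effect and reference compound for full effect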). To be noted: S. cerevisiae pHLuorin cytosolic pH, at 10 µM, stronger effect = higher value.
In test [13] the test system is anti-desmoglein-3 scFv antibody binding to human DSG3. Briefly: inhibitors of anti-DSG3 scFv binding to DSG3, pilot screen, biochemical, validation compound set, bead-based, flow cytometry (AID 588368;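 active = binding below the plate cutoff, the plate median minus 3 SD, with a reading above zero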;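 also: signal is the median channel fluorescence of bead-bound GFP antibody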). The following applies: Protein G beads, DSG3-Fc, scFv-GFP binding, at 10 µM, stronger effect = lower value.
Test [14] can be described thus: inhibitors of fungal efflux pumps CDR1, CDR2, MDR1, pilot screen, validation compound set, multiplex, phenotypic (AID 588506;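 active = efflux inhibition above 0.42, the validation set average plus 4 SD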;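 also: Nile Red retained in cells so higher fluorescence means more efflux inhibition; 0 = negative control wells and 1 = enniatin B 25 µM full block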). To be noted: S. cerevisiae pump-expressing triplex, Nile Red efflux flow cytometry; at 10 µM; stronger effect = higher value; the pumps come from Candida albicans.
Test [15] addresses ATP-binding cassette sub-family B member 6 (Homo sapiens) (UniProt Q9NP58). Briefly: ABCB6 transporter inhibitors, pilot screen, K562-ABCB6 cells, flow cytometry, validation set (AID 588550;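 active = inhibition above the screen-wide mean plus 3 SD, about 51%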;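 also: 0% = DMSO wells and 100% = benzethonium chloride 70 µM positive control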). The following applies: K562-ABCB6 porphyrin accumulation, 1 h, at 10 µM, stronger effect = higher value.
The nature of test [16]: promoters of myeloid differentiation in arrested cells, primary screen, cell-based, GFP/MAC1 double positive, flow cytometry, validation set (AID 588685;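 active = differentiation response of at least 50%, scaled between solvent and reference control, from cells with both markers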;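 also: compound exposure lasts four days before antibody staining and flow analysis; 0% = DMSO wells and 100% = 5 µM fulvestrant positive control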). The following applies: ER-HoxA9 marrow cells, stronger effect = higher value, normalized: vehicle 0, fulvestrant 100.

Each structure is given as a SMILES string. Inconclusive results are not listed. Calls of active or inactive are those of the source.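 The calls were made as follows, unless noted: active = GFP response, as percent of the DMSO control, above the screen-wide mean plus 3 SD, about 139; inconclusive = no response measured because the compound's own fluorescence interfered; inactive = the rest.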

Sequence of Beta-adrenergic receptor kinase 1 (Homo sapiens) (P25098 whole entry, looked up): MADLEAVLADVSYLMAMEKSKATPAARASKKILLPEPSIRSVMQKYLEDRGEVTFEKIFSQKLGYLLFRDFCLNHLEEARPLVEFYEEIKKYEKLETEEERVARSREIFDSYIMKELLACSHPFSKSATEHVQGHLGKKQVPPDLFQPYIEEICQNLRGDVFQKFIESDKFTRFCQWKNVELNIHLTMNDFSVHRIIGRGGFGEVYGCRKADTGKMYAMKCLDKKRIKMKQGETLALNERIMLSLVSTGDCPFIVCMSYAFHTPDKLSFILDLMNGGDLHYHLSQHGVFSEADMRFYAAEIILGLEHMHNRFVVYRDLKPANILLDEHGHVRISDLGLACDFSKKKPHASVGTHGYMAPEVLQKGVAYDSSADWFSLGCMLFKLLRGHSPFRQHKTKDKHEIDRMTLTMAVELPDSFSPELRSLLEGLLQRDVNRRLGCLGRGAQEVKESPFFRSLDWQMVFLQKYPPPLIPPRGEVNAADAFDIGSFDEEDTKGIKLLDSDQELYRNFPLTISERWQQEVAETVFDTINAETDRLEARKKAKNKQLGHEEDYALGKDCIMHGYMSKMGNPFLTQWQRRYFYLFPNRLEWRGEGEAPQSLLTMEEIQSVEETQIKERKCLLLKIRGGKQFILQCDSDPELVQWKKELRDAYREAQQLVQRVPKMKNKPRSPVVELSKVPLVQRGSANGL
Sequence of ATP-binding cassette sub-family B member 6 (Homo sapiens) (Q9NP58 whole entry, looked up): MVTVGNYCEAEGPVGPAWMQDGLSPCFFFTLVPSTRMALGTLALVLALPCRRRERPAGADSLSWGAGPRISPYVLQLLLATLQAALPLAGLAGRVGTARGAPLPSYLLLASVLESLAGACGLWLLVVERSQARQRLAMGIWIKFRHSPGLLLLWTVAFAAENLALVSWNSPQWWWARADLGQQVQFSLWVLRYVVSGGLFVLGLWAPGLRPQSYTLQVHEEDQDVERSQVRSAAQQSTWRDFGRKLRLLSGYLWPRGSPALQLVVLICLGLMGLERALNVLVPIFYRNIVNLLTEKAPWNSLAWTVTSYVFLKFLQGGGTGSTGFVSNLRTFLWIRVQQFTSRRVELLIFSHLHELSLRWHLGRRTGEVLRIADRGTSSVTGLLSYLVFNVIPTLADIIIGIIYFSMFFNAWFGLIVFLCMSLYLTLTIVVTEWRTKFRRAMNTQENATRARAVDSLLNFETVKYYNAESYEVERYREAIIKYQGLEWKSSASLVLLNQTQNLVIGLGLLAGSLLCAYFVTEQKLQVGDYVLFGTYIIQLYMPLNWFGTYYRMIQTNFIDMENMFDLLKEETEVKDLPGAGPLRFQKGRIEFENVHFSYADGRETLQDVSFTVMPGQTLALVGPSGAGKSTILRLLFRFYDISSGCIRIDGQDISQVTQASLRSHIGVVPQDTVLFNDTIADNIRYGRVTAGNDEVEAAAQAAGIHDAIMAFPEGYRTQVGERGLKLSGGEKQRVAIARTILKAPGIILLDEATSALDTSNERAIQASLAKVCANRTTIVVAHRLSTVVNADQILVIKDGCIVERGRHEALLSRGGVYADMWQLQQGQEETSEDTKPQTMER
Sequence of AP-2 complex subunit beta (Homo sapiens) (P63010 whole entry, looked up, the tested form may be a part, one chain of several): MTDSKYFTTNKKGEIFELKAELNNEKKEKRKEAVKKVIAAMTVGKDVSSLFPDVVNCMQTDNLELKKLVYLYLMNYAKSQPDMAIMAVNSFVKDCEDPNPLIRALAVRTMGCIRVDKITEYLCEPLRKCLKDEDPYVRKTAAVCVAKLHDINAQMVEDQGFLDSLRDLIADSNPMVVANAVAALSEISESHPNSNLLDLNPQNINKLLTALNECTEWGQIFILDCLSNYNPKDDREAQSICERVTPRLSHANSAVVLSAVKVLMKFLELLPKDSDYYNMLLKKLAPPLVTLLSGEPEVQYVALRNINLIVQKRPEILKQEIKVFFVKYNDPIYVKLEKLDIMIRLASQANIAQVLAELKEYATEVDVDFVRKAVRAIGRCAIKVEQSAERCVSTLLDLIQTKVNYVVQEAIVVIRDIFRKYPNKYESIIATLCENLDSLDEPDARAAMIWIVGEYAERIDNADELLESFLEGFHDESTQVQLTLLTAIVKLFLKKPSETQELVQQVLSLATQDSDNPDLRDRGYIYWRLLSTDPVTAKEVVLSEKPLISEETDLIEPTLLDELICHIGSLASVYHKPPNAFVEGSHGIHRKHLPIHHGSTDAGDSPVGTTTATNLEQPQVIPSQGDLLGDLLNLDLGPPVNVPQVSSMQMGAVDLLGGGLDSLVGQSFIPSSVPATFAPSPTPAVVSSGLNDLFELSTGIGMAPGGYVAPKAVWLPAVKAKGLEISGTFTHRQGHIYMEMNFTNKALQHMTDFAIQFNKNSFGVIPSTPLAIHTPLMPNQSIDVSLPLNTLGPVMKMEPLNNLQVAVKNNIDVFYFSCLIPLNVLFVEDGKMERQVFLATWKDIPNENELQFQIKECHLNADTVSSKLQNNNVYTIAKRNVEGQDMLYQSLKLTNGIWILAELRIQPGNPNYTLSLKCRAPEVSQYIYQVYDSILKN
Sequence of Integrin beta-1 (Homo sapiens) + Integrin alpha-4 (Homo sapiens) (P05556 whole entry, looked up): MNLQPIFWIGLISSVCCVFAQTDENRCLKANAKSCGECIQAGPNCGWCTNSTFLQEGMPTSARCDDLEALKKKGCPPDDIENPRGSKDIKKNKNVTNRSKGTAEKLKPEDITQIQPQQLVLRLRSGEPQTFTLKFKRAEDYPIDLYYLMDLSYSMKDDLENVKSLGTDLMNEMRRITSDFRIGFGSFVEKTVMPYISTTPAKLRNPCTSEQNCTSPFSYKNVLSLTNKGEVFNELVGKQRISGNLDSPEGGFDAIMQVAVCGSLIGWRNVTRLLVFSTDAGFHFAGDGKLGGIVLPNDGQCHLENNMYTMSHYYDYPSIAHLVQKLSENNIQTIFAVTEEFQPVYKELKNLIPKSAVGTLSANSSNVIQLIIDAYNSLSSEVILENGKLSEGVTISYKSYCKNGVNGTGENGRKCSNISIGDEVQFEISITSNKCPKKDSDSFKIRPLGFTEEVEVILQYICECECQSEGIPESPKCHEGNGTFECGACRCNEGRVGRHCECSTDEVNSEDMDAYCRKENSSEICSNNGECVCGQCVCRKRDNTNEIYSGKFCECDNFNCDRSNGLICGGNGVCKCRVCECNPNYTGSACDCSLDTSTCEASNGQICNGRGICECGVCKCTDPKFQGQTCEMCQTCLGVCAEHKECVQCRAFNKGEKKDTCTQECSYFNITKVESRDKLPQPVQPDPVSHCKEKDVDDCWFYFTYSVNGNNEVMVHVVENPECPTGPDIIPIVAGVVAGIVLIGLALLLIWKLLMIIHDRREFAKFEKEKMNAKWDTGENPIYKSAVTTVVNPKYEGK
Sequence of Integrin beta-1 (Homo sapiens) + Integrin alpha-4 (Homo sapiens) (P13612 whole entry, looked up): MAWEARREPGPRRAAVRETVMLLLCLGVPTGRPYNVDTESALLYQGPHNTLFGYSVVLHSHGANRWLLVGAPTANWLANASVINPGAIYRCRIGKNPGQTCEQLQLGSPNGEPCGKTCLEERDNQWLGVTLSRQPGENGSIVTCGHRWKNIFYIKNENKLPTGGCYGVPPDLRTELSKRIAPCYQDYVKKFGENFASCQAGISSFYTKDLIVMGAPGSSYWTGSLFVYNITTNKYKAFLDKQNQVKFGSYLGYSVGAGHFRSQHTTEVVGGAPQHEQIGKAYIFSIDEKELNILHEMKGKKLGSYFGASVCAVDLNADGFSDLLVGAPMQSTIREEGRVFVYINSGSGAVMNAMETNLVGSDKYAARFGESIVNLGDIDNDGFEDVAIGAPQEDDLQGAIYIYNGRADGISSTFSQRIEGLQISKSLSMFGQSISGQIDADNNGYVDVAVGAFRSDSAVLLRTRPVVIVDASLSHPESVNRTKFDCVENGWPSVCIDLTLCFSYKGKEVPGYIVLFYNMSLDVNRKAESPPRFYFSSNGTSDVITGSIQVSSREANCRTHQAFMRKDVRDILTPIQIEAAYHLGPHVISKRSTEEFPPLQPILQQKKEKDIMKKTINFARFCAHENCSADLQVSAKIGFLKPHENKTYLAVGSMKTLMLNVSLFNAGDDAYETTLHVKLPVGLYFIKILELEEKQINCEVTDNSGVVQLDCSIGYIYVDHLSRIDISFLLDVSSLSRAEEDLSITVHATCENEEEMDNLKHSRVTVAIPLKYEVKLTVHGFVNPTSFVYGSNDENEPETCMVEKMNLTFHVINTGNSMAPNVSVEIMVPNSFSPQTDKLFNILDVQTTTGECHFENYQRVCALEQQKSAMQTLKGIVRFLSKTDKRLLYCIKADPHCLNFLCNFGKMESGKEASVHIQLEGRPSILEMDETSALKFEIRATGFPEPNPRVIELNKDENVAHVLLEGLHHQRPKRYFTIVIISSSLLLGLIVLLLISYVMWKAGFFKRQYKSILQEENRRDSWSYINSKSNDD
Sequence of Beta-2 adrenergic receptor (Homo sapiens) (P07550 whole entry, looked up): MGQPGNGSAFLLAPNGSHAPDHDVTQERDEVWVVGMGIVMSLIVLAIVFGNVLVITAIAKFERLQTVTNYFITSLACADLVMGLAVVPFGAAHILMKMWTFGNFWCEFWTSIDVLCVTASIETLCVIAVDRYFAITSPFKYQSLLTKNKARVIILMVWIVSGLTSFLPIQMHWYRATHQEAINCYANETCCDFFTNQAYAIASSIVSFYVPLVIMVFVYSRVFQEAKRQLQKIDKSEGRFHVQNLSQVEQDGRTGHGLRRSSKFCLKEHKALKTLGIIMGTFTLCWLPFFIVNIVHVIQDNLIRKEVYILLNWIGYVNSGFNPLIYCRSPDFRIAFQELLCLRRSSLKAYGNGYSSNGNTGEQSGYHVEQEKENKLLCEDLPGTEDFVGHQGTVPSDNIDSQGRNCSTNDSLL

In general, inhibition refers to the drop in the measured response relative to a control, in per cent. Turning to `COc1ccc2c(c1O)Cc1ccccc1C2=O`, in test [1], the percent of DMSO control GFP was 94.8% (inactive). Further, the GFP response vs DMSO in [2] was 139% (inactive); in [4], 84.7% (inactive). The percent response of DMSO control in test [3] is 110% (inactive). The GFP response, % of DMSO in [5] was 92.4% (inactive). Further, in test [6], the double positive events stood at 56.5%. Besides, the vesicle binding response in test [6] is 220% (inactive). Moreover, the inhibition in test [7] was -13.9% (inactive); in [11] it was 46.1% (inactive); in [15] it was 109% (active). For the same molecule, in [8], the superoxide response (% of plate) was 117% (inactive). Moreover, the aptamer binding inhibition in test [9] is 0% (inactive). The response was 0.34% (inactive) in test [10] and -2.94% (inactive) in test [12]. Also, the binding (% of control) in test [13] was 104% (inactive). Further, the efflux inhibition (fraction of control) in test [14] was -0.06 (inactive). In addition, the differentiation response in test [16] was -0.82% (inactive).
For the molecule `CC1(C)CC(CNCCC(c2ccc(F)cc2)c2ccco2)CCO1` (stereo not given), the percent of DMSO control GFP in [1] was 96.1% (inactive). In addition, the GFP response vs DMSO was 110% (inactive) in test [2] and 82.5% (inactive) in test [4]. Also, in [3], the percent response of DMSO control is 106% (inactive). In [5], the GFP response, % of DMSO is 103% (inactive). The double positive events in test [6] is 93.3%. Also, the vesicle binding response in test [6] is 272% (inactive). For the same molecule, the inhibition in [7] was 3.55% (inactive); in test [11] it was 0.76% (inactive); in test [15], 11% (inactive). The superoxide response (% of plate) in [8] was 87.8% (inactive). Besides, the aptamer binding inhibition in test [9] is 3% (inactive). The response in test [10] is 4.87% (inactive); in [12] it was 5.44% (inactive). The binding (% of control) in test [13] is 104% (inactive). Moreover, the efflux inhibition (fraction of control) in test [14] was 0.12 (inactive). Further, the differentiation response in [16] is -4.09% (inactive).
As to `C[C@@H]1C[C@H]2[C@@H]3C[C@H](F)C4=CC(=O)C=C[C@]4(C)[C@@]3(F)[C@@H](O)C[C@]2(C)[C@@]1(O)C(=O)COC(=O)C(C)(C)C`, the percent of DMSO control GFP in [1] is 101% (inactive). Besides, the GFP response vs DMSO is 105% (inactive) in test [2] and 98.7% (inactive) in test [4]. Besides, in test [3], the percent response of DMSO control is 99.3% (inactive). Besides, the GFP response, % of DMSO in test [5] is 99.2% (inactive). The molecule also gave a double positive events in [6] of 58.5%. Also, the vesicle binding response in test [6] was 142% (inactive). Further, the inhibition is 6.85% (inactive) in test [7], 19.2% (inactive) in [11] and 4% (inactive) in test [15]. For the same molecule, the superoxide response (% of plate) in test [8] was 104% (inactive). Besides, in test [9], the aptamer binding inhibition was 3% (inactive). Moreover, the response in test [10] is -5.56% (inactive); in test [12], 0.5% (inactive). The binding (% of control) in test [13] was 100% (inactive). In addition, the efflux inhibition (fraction of control) in test [14] was 0.14 (inactive). In [16], the differentiation response is -4.16% (inactive).
`CCc1nc(N)nc(N)c1-c1ccc(Cl)cc1`: in test [1], the percent of DMSO control GFP is 92.2% (inactive). The GFP response vs DMSO was 112% (inactive) in [2] and 70.4% (inactive) in [4]. Moreover, the percent response of DMSO control in test [3] was 102% (inactive). Moreover, the GFP response, % of DMSO in [5] is 101% (inactive). This molecule also displayed a double positive events in test [6] of 65.6%. Moreover, the vesicle binding response in test [6] is 209% (inactive). Also, the inhibition in test [7] was 5.49% (inactive); in test [11] it was 1.62% (inactive); in test [15], 10% (inactive). For the same molecule, in test [8], the superoxide response (% of plate) is 87.5% (inactive). In addition, the aptamer binding inhibition in test [9] was 0% (inactive). The response in test [10] is -2.3% (inactive); in test [12], 1.08% (inactive). In addition, in test [13], the binding (% of control) is 137% (inactive). Besides, the efflux inhibition (fraction of control) in test [14] is 0.23 (inactive). Besides, in test [16], the differentiation response is -3.28% (inactive).
In the case of `Cc1[nH]c2ccccc2c1/C=C/c1nc2ccccc2c(=O)n1CCO`, the percent of DMSO control GFP in test [1] was 102% (inactive). In addition, the GFP response vs DMSO was 106% (inactive) in test [2] and 110% (inactive) in test [4]. The percent response of DMSO control in test [3] is 97.7% (inactive). In test [5], the GFP response, % of DMSO was 100% (inactive). For the same molecule, in test [6], the double positive events was found to be 59%. For the same molecule, in test [6], the vesicle binding response is 200% (inactive). The results for the inhibition in [7], in test [11] and in test [15] were -15.4% (inactive), 12.7% (inactive) and 4% (inactive), respectively. The superoxide response (% of plate) in test [8] was 89.8% (inactive). For the same molecule, the aptamer binding inhibition in test [9] is 7% (inactive). Besides, the response was 20.6% (inactive) in test [10] and -3.06% (inactive) in test [12]. For the same molecule, in [13], the binding (% of control) was 106% (inactive). For the same molecule, the efflux inhibition (fraction of control) in [14] was 0.33 (inactive). The differentiation response in [16] is 0.8% (inactive).
